Measurements taken from article PMC5540273 (PLoS ONE, 2017).

What follows are compounds tested on EPHA6. Settings: concentration: 1 μM, replicates: in singlicate; n = 1.
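Further: KINOMEscan kinase panel screen.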

Compound	%Inh [%]
CN1C(=O)C(Nc2cc(Cl)c(O)c(Cl)c2)=C(c2ccc(Cl)cc2)C1=O [SB-404321]	0
CCC(=O)c1c(-c2ccccc2)c2cc(Cl)ccc2c(=O)n1Cc1cc(C(=O)NC2CC2)n(C)n1	38
COc1cccc(C2=C(Nc3cccc(C(=O)O)c3)C(=O)NC2=O)c1 [SB-390770]	11
O=C(Nc1ccc2c(c1)OCO2)NC1CCN(c2ccnc(NCc3ccc(F)cc3)n2)CC1 [GSK1379859]	8
COc1cc2nccc(Nc3cccc(Oc4ccccc4)c3)c2cc1OC.Cl [GW284543]	0
COc1cc(Nc2nccc(N3CCC(NC(=O)C(C)c4ccc(Cl)cc4)C3)n2)cc(OC)c1OC (centres unmarked) [GSK1379757]	18
Cc1ccccc1COc1cc(-n2cnc3cc(Cl)ccc32)sc1C(N)=O [GW813349]	0
CCC(=O)c1c(-c2ccccc2)c2cc(Cl)ccc2c(=O)n1Cc1cc(S(C)(=O)=O)n(CCC(C)(C)O)n1	34
Cc1nn2c(=O)cc(N3CCOCC3)nc2n1Cc1cccc(Cl)c1Cl [GSK2342769]	18
COc1ccc(Nc2nccc(N3CCC(NS(=O)(=O)c4ccc(NC(C)=O)cc4)C3)n2)cc1 (centres unmarked) [GSK1379729]	31
Cc1cccc(-c2nc(Nc3ccc4c(cnn4C)c3)c3ccccc3n2)n1 [GW876731]	0
C[C@@H]1CC[C@H](C(=O)NC2CCCCC2)CN1c1cc(-c2ccc3c(N)n[nH]c3c2)nc(N)n1 [GSK2291363]	10
COc1cc2ncn(-c3cc(OCc4ccncc4Br)c(C(N)=O)s3)c2cc1OC [GW854278]	0
Cc1ccc(-c2ccc3c(ccc4sc5c(c43)NC[C@@H](C)N=C5N(C)C)n2)cn1	0
COc1ccc(-c2coc3ccc(-c4nnc(SCc5cccc(C#N)c5)o4)cc23)cc1	26
Cc1cc(Nc2nc(-c3cccc(C)n3)nc3ccccc23)ccn1 [GW872411]	0
Cl.NS(=O)(=O)c1cccc(Nc2cc(-c3ccc(F)cc3)n[nH]2)c1 [GW824645]	0
CC(C)(C)c1ccc(C(=O)Nc2cn3cc(-c4ccccc4)ccc3n2)cc1	0
CCn1c(-c2ccoc2)nc2cnccc21 [SB-733887]	7

Compound	%Inh [%]
Nc1n[nH]c2nnc(-c3ccccc3)c(-c3ccccc3)c12 [GW554060]	28
CN(C)c1cc(-c2ccc3c(N)n[nH]c3c2)nc(N)n1 [GSK2219329]	0
Nc1ncnc2c1ncn2-c1cccc(F)c1 [SKF-97560]	0
Nc1nc(-c2ccccc2F)c(-c2ccnc3ccccc23)s1 [GW560459]	0
CCn1c(-c2nonc2N)nc2ccccc21 [SB-693162/GW549034]	0
Cc1ccc(Oc2ccc(Nc3ncnc4cc[nH]c34)cc2C)cn1	26
Cc1nnc(-c2ccc(C)c(-c3ccc(C(=O)O)cc3)c2)o1 [GW608005]	9
CCS(=O)c1ccc(-c2coc3ccc(-c4nnc(C)o4)cc23)cc1 (centres unmarked)	12
COC(=O)c1c(-c2ccccc2)c2cc(C)ccc2c(=O)n1Cc1ccccc1	75
Nc1nccc2scc(-c3ccc4c(c3)CCN4C(=O)Cc3ccccc3)c12 [GSK2576924]	2
OCCCNc1nccc(-c2c(-c3cccc(C(F)(F)F)c3)nn3cc(C(F)(F)F)ccc23)n1 [GW630813]	0
O=c1cc(N2CCOCC2)nc2n(Cc3ccc(F)c(Cl)c3)ccn12 [GSK2297099]	0
Cc1nnc(-c2ccc3ncn(-c4ccc(S(C)=O)cc4)c3c2)o1 (centres unmarked)	50
COC(=O)c1c(-c2ccccc2)c2cc(Br)ccc2c(=O)n1Cc1ccc(NC(=O)CCC(=O)O)cc1	31
COc1cc(OC)cc(-c2cc3cnc(N)nc3nc2NC(=O)NC(C)(C)C)c1	0
Nc1ncnc2c1ncn2-c1ccc(Cl)cc1 [AH2635]	0
Cl.c1ccc(Cn2cnc3cc(Nc4ncnc5ccccc45)ccc32)cc1 [GW272142]	10
CCC(=O)c1c(-c2ccccc2)c2cc(Cl)ccc2c(=O)n1Cc1ccc(C(=O)O)cc1	6

The compounds below were run on EPHA7. Settings: concentration: 1 μM, replicates: in singlicate; n = 1.

Compound	%Inh [%]
CN1C(=O)C(Nc2cc(Cl)c(O)c(Cl)c2)=C(c2ccc(Cl)cc2)C1=O [SB-404321]	0
CCC(=O)c1c(-c2ccccc2)c2cc(Cl)ccc2c(=O)n1Cc1cc(C(=O)NC2CC2)n(C)n1	11
COc1cccc(C2=C(Nc3cccc(C(=O)O)c3)C(=O)NC2=O)c1 [SB-390770]	0
O=C(Nc1ccc2c(c1)OCO2)NC1CCN(c2ccnc(NCc3ccc(F)cc3)n2)CC1 [GSK1379859]	1
COc1cc2nccc(Nc3cccc(Oc4ccccc4)c3)c2cc1OC.Cl [GW284543]	0
COc1cc(Nc2nccc(N3CCC(NC(=O)C(C)c4ccc(Cl)cc4)C3)n2)cc(OC)c1OC (centres unmarked) [GSK1379757]	2
Cc1ccccc1COc1cc(-n2cnc3cc(Cl)ccc32)sc1C(N)=O [GW813349]	0
CCC(=O)c1c(-c2ccccc2)c2cc(Cl)ccc2c(=O)n1Cc1cc(S(C)(=O)=O)n(CCC(C)(C)O)n1	10
Cc1nn2c(=O)cc(N3CCOCC3)nc2n1Cc1cccc(Cl)c1Cl [GSK2342769]	0
COc1ccc(Nc2nccc(N3CCC(NS(=O)(=O)c4ccc(NC(C)=O)cc4)C3)n2)cc1 (centres unmarked) [GSK1379729]	17
Cc1cccc(-c2nc(Nc3ccc4c(cnn4C)c3)c3ccccc3n2)n1 [GW876731]	0
C[C@@H]1CC[C@H](C(=O)NC2CCCCC2)CN1c1cc(-c2ccc3c(N)n[nH]c3c2)nc(N)n1 [GSK2291363]	8
COc1cc2ncn(-c3cc(OCc4ccncc4Br)c(C(N)=O)s3)c2cc1OC [GW854278]	0
Cc1ccc(-c2ccc3c(ccc4sc5c(c43)NC[C@@H](C)N=C5N(C)C)n2)cn1	0
COc1ccc(-c2coc3ccc(-c4nnc(SCc5cccc(C#N)c5)o4)cc23)cc1	0
Cc1cc(Nc2nc(-c3cccc(C)n3)nc3ccccc23)ccn1 [GW872411]	0
Cl.NS(=O)(=O)c1cccc(Nc2cc(-c3ccc(F)cc3)n[nH]2)c1 [GW824645]	0
CC(C)(C)c1ccc(C(=O)Nc2cn3cc(-c4ccccc4)ccc3n2)cc1	0
CCn1c(-c2ccoc2)nc2cnccc21 [SB-733887]	12

Compound	%Inh [%]
Nc1n[nH]c2nnc(-c3ccccc3)c(-c3ccccc3)c12 [GW554060]	0
CN(C)c1cc(-c2ccc3c(N)n[nH]c3c2)nc(N)n1 [GSK2219329]	0
Nc1ncnc2c1ncn2-c1cccc(F)c1 [SKF-97560]	10
Nc1nc(-c2ccccc2F)c(-c2ccnc3ccccc23)s1 [GW560459]	0
CCn1c(-c2nonc2N)nc2ccccc21 [SB-693162/GW549034]	0
Cc1ccc(Oc2ccc(Nc3ncnc4cc[nH]c34)cc2C)cn1	0
Cc1nnc(-c2ccc(C)c(-c3ccc(C(=O)O)cc3)c2)o1 [GW608005]	0
CCS(=O)c1ccc(-c2coc3ccc(-c4nnc(C)o4)cc23)cc1 (centres unmarked)	0
COC(=O)c1c(-c2ccccc2)c2cc(C)ccc2c(=O)n1Cc1ccccc1	0
Nc1nccc2scc(-c3ccc4c(c3)CCN4C(=O)Cc3ccccc3)c12 [GSK2576924]	4
OCCCNc1nccc(-c2c(-c3cccc(C(F)(F)F)c3)nn3cc(C(F)(F)F)ccc23)n1 [GW630813]	0
O=c1cc(N2CCOCC2)nc2n(Cc3ccc(F)c(Cl)c3)ccn12 [GSK2297099]	6
Cc1nnc(-c2ccc3ncn(-c4ccc(S(C)=O)cc4)c3c2)o1 (centres unmarked)	1
COC(=O)c1c(-c2ccccc2)c2cc(Br)ccc2c(=O)n1Cc1ccc(NC(=O)CCC(=O)O)cc1	5
COc1cc(OC)cc(-c2cc3cnc(N)nc3nc2NC(=O)NC(C)(C)C)c1	0
Nc1ncnc2c1ncn2-c1ccc(Cl)cc1 [AH2635]	0
Cl.c1ccc(Cn2cnc3cc(Nc4ncnc5ccccc45)ccc32)cc1 [GW272142]	0
CCC(=O)c1c(-c2ccccc2)c2cc(Cl)ccc2c(=O)n1Cc1ccc(C(=O)O)cc1	0
